Here are results for five compounds from PubChem BioAssay AID485281 (National Center for Advancing Translational Sciences (NCATS), 2010).

Hit rate of the full screen: of about 350,000 compounds, about 260 (0.074%) were called active. Inconclusive results (about 8%) are left out. This excerpt belongs to a sample that is enriched for actives. A number with no mark means an inactive call. Calls come from the whole dose curve; as a rule, active = well fitted inhibition curve with a large enough effect; inconclusive = small, poorly fitted or top-dose-only effect; inactive = no such curve, though single readings can be large or run the other way.
% is set by controls: 0 for no effect and ±100 for the full control effect; potency is the fitted concentration of half-maximal effect.

Ferritin light chain (Equus caballus), sequence (P02791 2-175 limits assumed): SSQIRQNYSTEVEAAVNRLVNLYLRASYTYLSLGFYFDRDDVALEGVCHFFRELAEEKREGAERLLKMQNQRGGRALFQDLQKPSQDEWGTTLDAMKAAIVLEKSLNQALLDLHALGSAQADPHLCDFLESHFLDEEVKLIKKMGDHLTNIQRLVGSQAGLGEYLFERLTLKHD

For this assay, the target named is Ferritin light chain (Equus caballus) (UniProt P02791). Description: qHTS Assay for Identification of Novel General Anesthetics. Note: nearly all actives have a fitted effect of over 20% in size. To be noted: apoferritin/1-aminoanthracene competitive binding, fluorescence; series mostly up to 77.5 µM; activity change, negative = displacement: at the top concentration. The text has this:
Source: NIH Chemical Genomics Center [NCGC]
Assay Submitter: Roderic Eckenhoff, University of Pennsylvania
Screening Center PI: Christopher P. Austin, NIH
Probe Development: NIH Chemical Genomics Center [NCGC]
Anesthetic development has remained a largely empirical process. There are growing concerns about the cognitive effects of known general anesthetics and acceleration of the onset of neurodegenerative disease. The compounds' toxicity and multiple specific binding targets in the mammalian brain [4] has made them less attractive as drug leads. In this assay, a GABAergic mimetic model system, apoferritin and a profluorescent 1-aminoanthracene ligand (1-AMA), was used to construct a competitive binding assay for identification of novel general anesthetics. The assay was validated for 1-AMA using other known anesthetics, such as isoflurane (CID:3763) and propofol (CID: 4943), [6].
[1] S.L. Bianchi, T. Tran, C. Liu, S. Lin, Y. Li, J.M. Keller, R.G. Eckenhoff, and M.F. Eckenhoff, Brain and behavior changes in 12-month-old Tg2576 and nontransgenic mice exposed to anesthetics. Neurobiol Aging 29 (2008) 1002-10.
[2] Z. Xie, Y. Dong, U. Maeda, R.D. Moir, W. Xia, D.J. Culley, G. Crosby, and R.E. Tanzi, The inhalation anesthetic isoflurane induces a vicious cycle of apoptosis and amyloid beta-protein accumulation. J Neurosci 27 (2007) 1247-54.
[3] P. Honegger, and J.M. Matthieu, Selective toxicity of the general anesthetic propofol for GABAergic neurons in rat brain cell cultures.
[4] M.F. Eckenhoff, K. Chan, and R.G. Eckenhoff, Multiple specific binding targets for inhaled anesthetics in the mammalian brain. J Pharmacol Exp Ther 300 (2002) 172-9.
[5] C.A. Butts, J. Xi, G. Brannigan, A.A. Saad, S.P. Venkatachalan, R.A. Pearce, M.L. Klein, R.G. Eckenhoff, and I.J. Dmochowski, Identification of a fluorescent general anesthetic, 1-aminoanthracene. Proc Natl Acad Sci U S A 106 (2009) 6501-6.
[6] W.A. Lea, J. Xi, A. Jadhav, L. Lu, C.P. Austin, A. Simeonov, and R.G. Eckenhoff, A high-throughput approach for identification of novel general anesthetics. PLoS One 4 (2009) e7150.
Three uL of reagents (free 1-AMA (50% saturated solution of 1-aminoanthracene
in PBS) in columns 3, 4 as negative control and 1-AMA/apoferritin mixture (10 uM horse-spleen apoferritin in 50% saturated 1-aminoanthracene in PBS) in columns 1, 2, 5-48) was dispensed into 1536-well Greiner black assay plates. Compounds (23 nL) were transferred via Kalypsys pintool equipped with 1,536-pin array (10 nL slotted pins, V&P Scientific, San Diego, CA). Titration of the positive control, propofol, were delivered via pin transfer from separate control plates to the 2nd column of each assay plate. The starting concentration of the control, dissolved in DMSO, was at 160 mM, followed by two-fold dilution points in duplicate, for a total of 16 concentrations. The plates were incubated for 10 min at room temperature, and then read on an EnVision HTS multilabel reader (Perkin-Elmer, Waltham, MA) (end point read, 3 min/plate) using Fura2 BFP excitation filter (380 nm, bandwidth 10 nm) and fluorescein emission filter (535 nm, bandwidth 25 nm) set. A LANCE/DELFIA dichroic mirror with a cutoff wavelength at 400 nm was used to maximize signal accuracy and strength. […] Activity was computed as the normalized fluorescence response relative to free 1-AMA and 1-AMA/apoferritin complex values. […]
`N[C@@H](Cc1c[nH]c2ccccc12)c1nnc(SCc2c(F)cccc2Cl)o1`: the Potency was 28.2 µM (active).

On to `CCOCCCNC(=O)c1c(NC(=O)c2nc(SC)ncc2Cl)sc2c1CCCC2`, for which the “activity change, negative = displacement” value was 173%.

With `COC(=O)c1ccccc1NC(=O)c1cc(-c2ccccc2O)no1`, the “activity change, negative = displacement” value is 164%.

Take `CCc1ccccc1NC(=O)c1sc2nc3c(cc2c1N)CN(Cc1ccccc1)CC3`: the “activity change, negative = displacement” value is 62.1%.

In the case of `C[C@H]1C/C=C/[C@@H]2[C@@H]3O[C@]3(C)[C@@H](C)[C@H]3[C@H](Cc4ccccc4)NC(=O)[C@]32OC(=O)O/C=C/[C@](C)(O)C1=O`, the “activity change, negative = displacement” value is -9.63%.
